Screening data as filed in PubChem.
IL-1B inflam inh: blocks inflammasome-driven IL-1 beta release; THP-1 LPS/ATP IL-1B secretion, AlphaLISA, 16 h; stronger effect = lower value; activity change, % at 57.5 µM; actives 4.7% (n = 360,000); in the data active = activity change below about -50%; inconclusive = mostly about -30% to -49%
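Secreted IL-1B measured by AlphaLISA bead assay after 16 h compound exposure of THP-1 cells; compounds (final up to 57.5 uM) added 1 h before LPS (250 ng/mL) and ATP (1.25 mM) stimulation; lower signal means less secretion.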
TDP1 cell noCPT: qHTS for Inhibitors of human tyrosyl-DNA phosphodiesterase 1 (TDP1): qHTS in cells in absence of CPT. DT40 Tdp1-/- hTDP1 cells, no CPT, ATP luminescence, 48 h. Potency, µM (titrated, usually from 46.2 µM), inactives show at the highest dose activity change, negative = growth inhibition, usual class: inhibitors. actives 15% (n = 420,000). AID 686978, 2013; note: potency is the fitted concentration of half-maximal effect; nearly all actives have a fitted effect of over 55% in size
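Compound effects on proliferation are scored in DT40 Tdp1-/-;hTDP1 cells in the absence of CPT. ATP levels (CellTiter-Glo luminescence) are recorded after a ≥48 hr, 37 °C incubation.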
HT1080 IDH1KD tx: kills HT-1080 cells with IDH1 knockdown; HT-1080 IDH1 knockdown viability, ATP luminescence, 48 h; Potency, µM (series often up to 46.1 µM), inactives show top-dose activity, negative = toxicity, most hits filed as cytotoxic; actives 2% (n = 360,000); AID 686971;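 note: potency is the fitted concentration of half-maximal effect; 0% = DMSO wells and -100% = cell-free medium wells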
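Luminescent ATP read-out (CellTiter-Glo, 10 min at room temperature) after 48 h compound exposure at 37 °C gave viability of IDH1-knockdown HT-1080 cells. Activity was normalised to DMSO and cell-free wells, then fitted as concentration-response curves.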
DT40 TDP1 CPT: growth inhibition of DT40 Tdp1-/-;hTDP1 cells with camptothecin (screen for TDP1 inhibitors); actives 12% (n = 420,000); Potency, µM (series often up to 46.2 µM), inactives show at the highest dose activity change, negative = growth inhibition, most hits filed as inhibitors; chicken DT40 Tdp1-/-;hTDP1 cells + 20 nM CPT, ATP luminescence, 48 h; AID 686979; note: potency is the fitted concentration of half-maximal effect; nearly all actives have a fitted effect of over 55% in size
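Chicken DT40 Tdp1-/- cells stably complemented with human TDP1 were seeded at 400 cells/well in medium containing 20 nM camptothecin, exposed to pin-transferred compounds, and grown at 37 °C for at least 48 hr. Viability was read as ATP luminescence.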
HT1080-NT tox: kills 2HG-producing HT-1080-NT fibrosarcoma cells. Potency, µM (doses to about 46.1 µM), for the others: at the top dose activity, negative = less viability, hits mostly cytotoxic. HT-1080-NT fibrosarcoma viability, CellTiter-Glo ATP luminescence, 48 h. actives 1.6% (n = 360,000). AID 686970;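 note: NT is the 2HG producing partner of a matched IDH1 knockdown line; potency is the fitted concentration of half-maximal effect; 0% = DMSO-treated cells and -100% = media-only wells without cells; nearly all actives have a fitted effect of over 55% in size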
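Read-out is CellTiter-Glo luminescence after 10 minutes at room temperature, following 48 hours' compound treatment of HT-1080-NT cells (750 cells/well, RPMI, 5% FBS, 37 degrees C).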
* hit, by the source's call; i = inactive; ? = inconclusive; · = no result shown; [ ] = remark or other dose. A selection: hits, their analogues and other compounds. The true share with any hit is near 19%. Unless noted, calls come from the whole dose curve; as a rule, active = well fitted curve in the direction sought with a large enough effect; inconclusive = small, poorly fitted or top-dose-only effect, or another doubt; inactive = no such curve, though single readings can be large; an effect the other way counts as inactive or inconclusive. Unless noted, % is set by controls: 0 for no effect and ±100 for the full control effect.

SMILES | IL-1B inflam inh | TDP1 cell noCPT | HT1080 IDH1KD tx | DT40 TDP1 CPT | HT1080-NT tox
C#CCOCC1CN(C)C(=O)O1 (stereo not given) | -12 | 2% | -1% | -1% | 0%
CCC1C(c2ccccc2)N(C)C(c2ccccc2)CC1(O)c1ccccc1 (stereo not given) | ? | 23µM* | 16µM* | ? | ?
COc1ccc(S(=O)(=O)Nc2cccc(C(C)=O)c2)cc1Br | -71* | ? | 2% | -17% | -6%
O=C1CCC[C@@H]2Cc3nc4ccc(O)cc4cc3[C@@H]3CCN1[C@H]23 | 5 | 4% | 11% | 10% | 22%
O=C(Nc1ccc2oc(-c3ccccc3)nc2c1)c1ccc2ccccc2c1 | · | -7% | · | ? | ·
COCCCNC(=O)c1ccc2c(c1)ncn2-c1ccc(C)cc1C | 7 | -26% | 0% | ? | 2%
CCCCN(C(=O)COC(=O)COc1c(C)cc(C)cc1C)c1c(N)n(CCC)c(=O)[nH]c1=O | 53 | -1% | 1% | 8% | 2%
COCc1c(C(=O)OCC(=O)NCCc2ccc(S(N)(=O)=O)cc2)oc2ccccc12 | 10 | -3% | 1% | 5% | 15%
O=C(c1cc(Cl)ccc1OCc1ccccc1)N1CCOCC1 | 6 | -3% | 0% | -8% | 1%
O=C(Nc1ccccc1N1CCCCC1)C1CCN(C(=O)c2ccc(Cl)cc2)CC1 | -72* | ? | -4% | 23µM* | -5%
Cc1cc(Cl)ccc1OCC(=O)N(Cc1ccco1)C1CCS(=O)(=O)C1 (stereo not given) | -5 | ? | 0% | -12% | -1%
COc1ccc2c(c1)C(C)=CC(C)(C)N2S(=O)(=O)c1ccc(NC(C)=O)cc1 | 67 | 2.3µM* | ? | 5.8µM* | ?
COc1cccc(N2CCN(C(=O)CN(C)S(=O)(=O)c3ccc4c(c3)c(=O)n(C)c(=O)n4C)CC2)c1 | -1 | ? | -24% | ? | -1%
O=C(O)c1nn(CCOc2cccc(Br)c2)c(=O)c2ccccc12 | 13 | 5% | -12% | 10% | 3%
COc1ccc(CNC(=O)C(CCSC)NS(=O)(=O)c2ccc3c(c2)oc(=O)n3C)cc1 (stereo not given) | · | -12% | · | -16% | ·
CCOC(=O)c1c(CC(C)C)csc1NC(=O)COC(=O)c1ccc(O)cc1 | 31 | 18µM* | -1% | 23µM* | -3%
Sc1oc(-c2ccccc2)cc1C=Nc1ccccc1 | 0 | 16µM* | 11µM* | 5.8µM* | 7.9µM*
COc1ccc(-c2ccc3c(=O)cc(-c4ccsc4)oc3c2)cn1 | -4 | ? | 6% | 18µM* | -11%
O=C(Nc1ccc(OC(=O)c2ccccc2)c(-c2nc3ccccc3s2)c1)c1ccccc1 | 58 | ? | -6% | 18µM* | -4%
O=C(c1ccccc1)C1CCN(C(=O)c2ccc(Cl)cc2)CC1 | -26 | -28% | -5% | ? | 0%
COC(=O)CSc1nc(-c2ccccc2)c2c(c1C#N)CCCC2 | 27 | ? | 3% | -14% | -1%
COc1cc(C(=O)NC23CC4CC(CC(C4)C2)C3)cc(OC)c1OC | 0 | ? | -1% | -19% | 9%
COC(=O)c1ccc(C23CC4(C2)[C@H](CN(CC2CCCCC2)[C@@H]4c2ccccc2)C3c2ccccc2)cc1 (stereo not given in full) | -25 | ? | -4% | 26µM* | -1%
Cc1cc(C)cc(C(=O)N(CCc2ccccc2)C2CC3CCC(C2)N3C)c1 (stereo not given) | -65* | ? | ? | ? | ?
Cc1c(C)c2c(c(C)c1OC(=O)c1cccnc1)CC[C@@](C)(CCC[C@H](C)CCC[C@H](C)CCCC(C)C)O2 | · | -7% | · | -3% | ·
COc1ccc(S(=O)(=O)N2N=C(C)Oc3ccccc3C2=O)cc1 | 42 | 2.9µM* | 3.3µM* | 2.9µM* | 2.9µM*
O=C(NCCc1ccc2c(c1)OCO2)Oc1ccccc1 | 1 | ? | 7% | ? | 0%
